Screen size: about 290,000 compounds; about 3,000 (1%) were called active. Cut-off read from the data, not from the text of the source: active = inhibition mostly above about 36% (no sharp cut-off); inactive = mostly below about 34%. What follows is part of a selection rich in actives, with near analogues and random picks from the rest.
Assay: NOD1 signaling inhibitors, primary screen, cell-based, luminescence, uHTS (AID 1578);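 note: HEK-293T reporter cells stimulated with the NOD1 agonist gamma-tri-DAP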
Settings: NOD1-driven NF-kB luciferase reporter cells, at 4 µM, stronger effect = higher value

inhibition, inactive:
COc1ccc(C(=O)O/N=C2\CCCc3nonc32)cc1 -0.9%
O=C(c1ccccc1-c1nc(-c2ccccc2)no1)N1CCCC1 -35%
CCCCN1CC(=O)N2Cc3[nH]c4ccccc4c3C[C@H]2C1=O -2.4%
COc1ccccc1NC(=O)CS(=O)(=O)c1cn(CC(=O)N(C(C)C)C(C)C)c2ccccc12 -1.2%
COc1ccc(CCNC(=O)CNC(=O)c2nn(-c3ccc(OC)c(OC)c3)c(=O)c3ccccc23)cc1OC -4.9%
O=C(CSc1ncccc1C(=O)O)NC1CCCCC1 -47.1%
CC(C)(C)n1cc(S(=O)(=O)c2ccccc2)[nH]c1=O -26.3%
Nc1c(-c2ccccc2)c(CSc2nc3ccccc3[nH]2)nn1-c1ccc(Cl)cc1 70.5%
COc1ccc2c(/C=N/NS(=O)(=O)c3ccc(C)cc3)c[nH]c2c1 -6.6%
COc1ccc(C2CC(c3cccs3)=NN2S(C)(=O)=O)cc1OC (stereo not drawn) -25.1%
COc1cc(/C=C(\C#N)C(=O)Nc2ccccc2)ccc1OCCN1CCOCC1 -28.7%
CCOc1ccccc1NC(=O)c1cc(C(=O)c2cc(OC)ccc2O)coc1=N -9.3%
O=C(NCc1cccnc1)c1ccc(-c2ccc(Cl)cc2)o1 -19.4%
CN(C)CCNC(=O)/C(=C/c1ccc(-c2cccc([N+](=O)[O-])c2)o1)NC(=O)c1ccccc1 4.2%
CCOC(=O)c1c(NC(=O)CSc2nnc(C)c(=O)[nH]2)sc2c1CCCC2 11.2%
CC(C(=O)OCC(=O)c1cccc([N+](=O)[O-])c1)N1C(=O)C2C3CCC(C3)C2C1=O (stereo not drawn) -8.4%
COC(=O)c1c(C)oc(C)c1S(=O)(=O)NCc1ccc(OC)cc1 -3.5%
Cc1ccccc1OCCCC(=O)Nc1nccs1 6.5%
CC(SCC(=O)O)c1nc2ccccc2[nH]1 (stereo not drawn) 10.8%
O=C(c1ccc([N+](=O)[O-])cc1)N1CCSC1c1ccccc1 (stereo not drawn) -13.8%
COCC(=O)N1CCC(n2nnc3cc(C(F)(F)F)ccc32)CC1 -11.5%
COc1cc(CN2CCN(CCOCCO)CC2)cc(OC)c1OC -4.8%
CC(C)(C)SCCNS(=O)(=O)c1ccc2ccccc2c1 7.5%

inhibition, active:
C/C(=N\NC(=O)C1(C)CC1(Br)Br)c1cccc(NC(=O)c2ccc(C)o2)c1 (stereo not drawn) 89.8%
CC(C)(C)C(=O)Nc1cc2nn(-c3ccccc3)nc2cc1Cl 87.1%
COc1cccc(/C=N/NC(=O)CSc2cccc3cccnc23)c1 33.4%
CCOC(=O)N/N=C/c1cn(CCCOc2ccccc2)c2ccccc12 79.6%
O=C(Cn1ncc2c([nH]c3ccccc32)c1=O)Nc1cccnc1 55.7%
